Source: PubChem
Shown are actives, neighbours in structure and some others; about 4.1% of the full set was active somewhere.
LEDGF integ inh = blocks HIV-1 LEDGF/p75-dependent DNA integration; TR-FRET IN-LEDGF/p75 DNA integration, Eu/Cy5; AID 743269; inhibition, % at 3.7 µM; 0.64% of 370,000 active;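 active = inhibition above the screen-wide mean plus 3 SD, cut at about 13% in these data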;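 note: signal is the Cy5 over europium emission ratio at 671 and 618 nm; 0% = plate median of compound wells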
PRMT1 inh = blocks human protein arginine methyltransferase 1; inhibition, % at 2.79 µM; AID 652257; recombinant PRMT1, activity-based probe fluorescence polarization; Q99873; 1.3% of 370,000 active;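 active = inhibition above about 21% made by adding two undisclosed values, limit read from the data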
rCAG binder = binds r(CAG) RNA repeats; r(CAG) RNA repeat, TO-PRO-1 dye displacement fluorescence; inhibition, % at 3 µM; 1.3% of 370,000 active;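 active = inhibition above the plate cutoff, the mean of all test compounds on that plate plus 3 SD, cut at about 35% in these data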;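 note: 0% = DMSO alone and 100% = 100 µM mitoxantrone as full dye displacement; higher means more dye released from RNA so lower well fluorescence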
MBD2 DNA inh = blocks human MBD2 binding to methylated DNA; TR-FRET, MBD2 binding to methylated oligonucleotide; inhibition, % at 4.4 µM; 0.31% of 370,000 active; in the data active = inhibition above about 13%
UHRF1 MBD2 ctr = UHRF1 methyl-DNA binding inhibition | Q96T88 | UHRF1 binding to methylated oligo, TR-FRET | inhibition, % at 4.4 µM | 0.75% of 370,000 active | AID 687016; in the data active = inhibition above about 21%;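 note: UHRF1 SRA domain binding a hemimethylated CpG hairpin DNA probe; 0% = median of test compound wells and 100% = reference inhibitor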
Target sequence (Q96T88 whole entry, looked up, the tested form may be a part): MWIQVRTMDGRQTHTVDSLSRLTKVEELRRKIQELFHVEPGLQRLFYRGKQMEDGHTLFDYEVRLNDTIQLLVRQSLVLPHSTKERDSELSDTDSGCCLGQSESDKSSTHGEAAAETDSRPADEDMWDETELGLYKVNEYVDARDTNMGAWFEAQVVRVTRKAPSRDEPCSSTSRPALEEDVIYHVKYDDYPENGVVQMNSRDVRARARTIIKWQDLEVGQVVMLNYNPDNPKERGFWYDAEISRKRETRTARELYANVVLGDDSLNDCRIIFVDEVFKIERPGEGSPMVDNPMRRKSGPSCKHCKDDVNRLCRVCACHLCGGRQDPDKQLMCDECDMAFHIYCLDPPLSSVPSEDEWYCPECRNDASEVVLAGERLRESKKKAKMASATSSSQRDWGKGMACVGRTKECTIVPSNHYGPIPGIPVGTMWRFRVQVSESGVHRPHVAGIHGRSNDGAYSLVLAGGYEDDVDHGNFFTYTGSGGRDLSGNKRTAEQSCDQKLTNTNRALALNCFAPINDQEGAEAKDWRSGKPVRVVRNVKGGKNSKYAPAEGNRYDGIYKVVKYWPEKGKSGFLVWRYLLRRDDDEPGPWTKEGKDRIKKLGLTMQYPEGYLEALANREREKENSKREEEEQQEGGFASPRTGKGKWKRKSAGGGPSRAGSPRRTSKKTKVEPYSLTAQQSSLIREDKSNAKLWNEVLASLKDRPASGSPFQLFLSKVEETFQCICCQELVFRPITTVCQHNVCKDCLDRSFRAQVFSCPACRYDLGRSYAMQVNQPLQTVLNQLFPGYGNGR
ABHD5-PLIN5 inh = ABHD5-PLIN5 protein interaction inhibition | Split G. princeps luciferase complementation, luminescence, 4 h | inhibition, % at 4 µM | 0.78% of 360,000 active;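 active = inhibition above the mean inhibition across every tested compound plus 3 SD, cut at about 22% in these data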;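 note: 0% = DMSO only wells and the 100% control is not disclosed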
IN multimer up = counter-screen for LEDGF/p75 integration inhibitors: HIV-1 integrase multimerization activators; shares compounds with LEDGF integ inh; TR-FRET HIV-1 integrase multimerization, biochemical; activation, % at 7.7 µM; 17% of 2,000 active; AID 1053131; in the data active = activation above about 8.9%
TRFRET interf = optically interferes with TR-FRET readout in LEDGF counter-screen; shares compounds with LEDGF integ inh; TR-FRET optical interference counterscreen, HIV-1 IN multimerization; 2,000 tested, under 10 active; inhibition, % at 7.7 µM; AID 1053135;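 active = inhibition above the mean over all tested compounds plus 3 SD, which no compound reached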;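 note: 0% = integrase with antibodies and DMSO and 100% = antibodies without integrase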
LEDGF integ conf = confirmation of HIV-1 LEDGF/p75-dependent integration inhibitors; inhibition, % at 3.7 µM; TR-FRET LEDGF/p75-dependent HIV-1 integration, biochemical; shares compounds with LEDGF integ inh; 36% of 2,000 active; AID 1053136; in the data active = inhibition above about 14%
* marks the source's active call; other numbers are inactive results; . = no result given.

SMILES	LEDGF integ inh	PRMT1 inh	rCAG binder	MBD2 DNA inh	UHRF1 MBD2 ctr	ABHD5-PLIN5 inh	IN multimer up	TRFRET interf	LEDGF integ conf
CCOc1ccc(NC(=O)Nc2cc(-c3ccccc3)sc2C(=O)OC)cc1	21*	-3	3	6	-2	1	1	-5	-2
COc1ccc(C(=O)c2[nH]c(N)c(C(=O)c3c[nH]c4ccccc34)c2-c2ccc(OC)cc2)cc1	4	7	16	0	-6	.	.	.	.
CCOC(=O)c1sc(N(Cc2ccccc2)C(=O)CSc2ncn[nH]2)nc1C	-1	2	3	4	1	-5	.	.	.
Cc1ccc(NC2c3ncccc3C(=O)N2Cc2ccco2)c(C)c1 (centres undefined)	20*	10	-2	2	12	-2	0	-2	6
CC[C@@H](CCCc1ccccc1OC)CCS(=O)(=O)C(C)(C)C	-3	0	1	1	-1	.	.	.	.
O=C(CN1CCCCC1)NNc1nc(-c2ccccc2)c2cc(Br)ccc2n1	19*	2	-1	-4	-3	6	1	-5	-8
COC(=O)[C@H]1[C@@H](O)[C@@]2(O)c3c(OC)cc(OC)cc3O[C@@]2(c2ccc(OC)cc2)[C@@H]1c1ccc(F)cc1	15*	-3	0	2	0	.	0	-2	-6
COc1ccccc1Nc1nc(N)nc(CN2CCC(Cc3ccccc3)CC2)n1	15*	2	-6	10	9	11	0	2	6
Cc1cccc2c(N)c3c(nc12)CCCC3 (tested in a mixture with another compound)	0	0	4	-3	4	5	.	.	.
CC(=O)Nc1ccc(NC(=O)C(C)Oc2ccc(Cl)cc2Cl)cc1 (centres undefined)	5	1	-3	-1	0	-2	.	.	.
O=C(CSc1nnc(Cc2cccs2)n1-c1ccccc1)Nc1ccccc1-c1ccccc1	-4	2	3	-1	0	.	.	.	.
N#C/C(=N\Nc1cc(Cl)cc(Cl)c1)c1nnc2n1CCCCC2	64*	2	11	6	3	4	1	-7	5
C[C@H]1C2CC(OC(=O)Nc3cccc(C(F)(F)F)c3)C(C2)[C@H]2CCCCN21 (some centres undefined)	-1	0	-1	3	0	.	.	.	.
O=C(O)Cc1ccc(-c2ccccc2-c2ccccc2)cc1	4	-4	14	-2	3	0	.	.	.
COc1ccc(C2C3=C(CCCC3=O)NC3=C2C(=O)c2ccccc23)cc1 (centres undefined)	0	-2	11	-13	-5	14	.	.	.
COc1cccc(N(C)C(=O)[C@@H](C)[C@@H](O)c2ccc(Cl)cc2)c1	-3	-1	1	3	1	.	.	.	.
Cc1ccc(CN2CC(N3CCC[C@@H]3C)CS2(=O)=O)cc1 (some centres undefined)	-1	3	3	-2	1	.	.	.	.
CCOC(=O)N1CCN(C(=O)C[C@@H]2C[C@]3(C(=O)OCC)CCC4=C3N(CCC4)C2=O)CC1	8	-2	2	0	2	.	.	.	.
Clc1cccc(Oc2cnns2)c1Cl	17*	-3	2	1	3	-3	2	-7	-5
CC(/C=N\NC(=O)CSc1nnc(-c2ccc(Br)cc2)n1-c1ccccc1)=C\c1ccco1	4	5	16	4	-1	.	.	.	.
O=C(Cn1nnc(-c2ccncc2)n1)Nc1ccc(Oc2ccccc2)cc1	0	2	7	4	1	.	.	.	.
Oc1ccc(/C=N/NC(=S)Nc2cccnc2)cc1O	21*	4	3	-9	-2	-2	18*	-66	34*
CC1(C)Cc2c(C#N)c(N)n(-c3ccccc3)c(=S)c2CO1	-4	6	-4	3	-2	-6	.	.	.
CC(=O)N(C)C[C@@H]1Oc2cc(Br)ccc2S(=O)(=O)N([C@H](C)CO)C[C@@H]1C	-1	4	4	4	1	.	.	.	.
C=CCn1c(N)c(C(=O)NCCC2=CCCCC2)sc1=S	19*	15	-3	1	4	-4	5	-25	-1
SMILES	LEDGF integ inh	PRMT1 inh	rCAG binder	MBD2 DNA inh	UHRF1 MBD2 ctr	ABHD5-PLIN5 inh	IN multimer up	TRFRET interf	LEDGF integ conf
CC(C)(C)OC(=O)C[C@H]1C/C=C\C[C@@H](CC(=O)NCCO)C(=O)NC[C@@H](c2ccccc2)OC1=O	76*	2	-6	2	-2	-5	0	1	-1
Cc1cc(Cl)cc(C)c1OCCCCN1CCOCC1	15*	0	-5	-5	-1	6	-1	4	2
CC(=O)N1CCN(c2ccc(NCc3cccs3)cc2)CC1	22*	5	9	1	0	-19	3	-17	-3
CC1=NN(c2ccccc2)C(=O)/C1=C/C=C/C=C/N(C)C	23*	-3	-8	-21	-29	17	16*	-56	-4
COc1ccc2nc(NC(=O)c3ccccc3C(=O)O)sc2c1	-1	-1	2	-1	-3	5	.	.	.
COCCn1c(N)c(S(=O)(=O)c2cccs2)c2nc3ccccc3nc21	14*	3	3	-5	12	-27	0	-2	-4
Cc1ccc(C(=O)N/C(=C/c2ccco2)C(=O)NCc2ccco2)cc1	8	11	14	2	6	10	.	.	.
O=c1ccc2ccc(O[C@@H]3O[C@H](CO[C@@H]4OC[C@](O)(CO)[C@H]4O)[C@@H](O)[C@H](O)[C@H]3O)cc2o1	0	1	11	-2	2	2	.	.	.
Cc1ccc(NC(=O)NNS(=O)(=O)c2ccc(Br)cc2)cc1	0	-2	2	-5	0	2	.	.	.
CCc1c(O)nc(SCC(=O)Nc2ccccc2)n(-c2ccccc2)c1=O	0	18	3	1	1	-1	.	.	.
CCC(=O)Nc1ccc2c(c1)C(=O)N(C)[C@@H]1CC[C@@H](CC(=O)NCc3ccc(OC)cc3)O[C@H]1CO2	-2	5	6	-1	4	.	.	.	.
O=c1cc(-c2ccc(O)c(O)c2)oc2cc(O)c(C3OC(CO)C(O)C(O)C3O)c(O)c12 (centres undefined)	46*	0	5	-7	-4	-1	73*	-369	91*
